Laboratory results as given in PubChem BioAssay (NCI).
Compounds without any hit were thinned out: in the full panel of roughly 83,000, 20% have a hit.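 The endpoint reported here, percent growth, reads 100 for growth as untreated, 0 for no net growth and -100 for all cells dead.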 Unmarked numbers belong to inactive results. Active and inactive are the calls of the source. Rule for the calls: active = growth percent below 10; inactive = the rest.

system: HL-60(TB) leukemia; test: NCI-60 one-dose screen, 48 h (100 = growth as untreated, 0 = no growth, -100 = all killed); details: 10 µM unless noted

SMILES | growth
O=C(N/N=C(\CS(=O)(=O)c1ccccc1)c1cc2ccccc2oc1=O)c1ccccc1 | 105%
NNc1ncnc2c1ncn2C1OC(CO)C(O)C1O (centres undefined) | 34.8%
COc1cc2cc(Oc3ccc(NC(=O)Nc4cccc(C(F)(F)F)c4)cc3)c(C)nc2cc1OC | -24.8% (active)
O=C(O)c1ccc(-n2cc(CNc3ccc(C(F)(F)F)cc3)c(-c3ccccc3)n2)cc1 | 89.2%
CN1CCN(CC(=O)Nc2cccc(-n3cc(-c4ccncc4)c(-c4ccc(Cl)c(O)c4)n3)c2)CC1 | 5.27% (active)
Nc1[nH]nc(Nc2ccccc2)c1-c1nc2ccccc2s1 | 16.6%
COc1ccc2ccccc2c1/C=N/N1CCCCC1 | 94.3%
CC(C)(c1ccc(OCC(O)CNCc2ccco2)cc1)c1ccc(OCC(O)CNCc2ccco2)cc1 (centres undefined) | 63.9%
O=C1N(Cc2ccccc2Cl)c2ccccc2C12NN=C(c1ccccc1)S2 (centres undefined) | 58.5%
COc1ccccc1OCC(=O)N1CCCCCC1 | 93.6%
CCn1c(Cc2ccccc2Nc2c(Cl)cccc2Cl)nnc1SCC(=O)NN1C(=O)/C(=C/c2cc(OC)c(O)c(OC)c2)SC1=S | -1.07% (active)
COc1ccc(CN2CCc3c(Sc4ccccc4)nc(N)nc3C2=O)c(OC)c1 | 14.3%
O=C(Nc1ccccc1O)c1ccc(NS(=O)(=O)c2cccc3cccnc23)cc1 | -12.2% (active)
CCCNc1nc2ccccc2c2c1S(=O)(=O)c1ccc(Cl)cc1C2=O | -14.1% (active)
COc1ccc(-c2ccc(=O)oc2C#Cc2cc(OC)c(OC)c(OC)c2)cc1O | -45.7% (active)
COc1cc(/C=C\C(=O)O)ccc1OCc1ccccc1 | 122%
S=c1[nH]nc2ccccn12 | 59.3%
CSc1nn(-c2ccccc2)c2ncnc(Oc3ccccc3)c12 | 109%
Cc1ccc(-c2nn(CC(=O)N3CCOCC3)c(N)c2C#N)cc1 | 103%
Cc1ccc2nc(/C(C#N)=C(/CCCO)NC(Cc3ccccc3)C(=O)OCc3ccccc3)[nH]c(=O)c2c1 (centres undefined) | 122%

SMILES | growth
NC(=O)CSc1nc(-c2ccc(F)cc2)cc(-c2ccco2)n1 | 108%
c1ccc(-c2nnc(Nc3ccc4c(c3)OCCO4)o2)c(NCc2ccncc2)c1 | 6.43% (active)
COc1cc(NCCCCCNC(C)(C)C)c2ncccc2c1 | 128%
Nc1c(C(=O)Nc2ccccn2)sc2nc3c(cc12)CCCCC3 | -9.45% (active)
COc1ccccc1/C=C/C(=O)Nc1ccc(F)cc1 | 86.3%
Cc1cc(N2CCOCC2)nc(N(CCCNc2ccnc3cc(Cl)ccc23)Cc2ccc3c(c2)OCO3)n1 | -60.9% (active)
CCCn1c(N)c(C(N)=O)sc1=S | 94.9%
COc1ccc2c(c1)CC=C1[C@@H]2CC[C@]2(C)C(=O)/C(=N/O)C[C@@H]12 | 53.4%
Cc1[nH]c(/C=C/C(=O)c2ccc(C(F)(F)F)c(F)c2)c(C)c1C(=O)NCC(C)C | 98.5%
NS(=O)(=O)Oc1ccc(-c2ccc3sccc3c2)cc1 | 99.7%
O=C(Nc1ccc(Nc2ccncc2)cc1)c1ccc(Nc2ccnc3ccc([N+](=O)[O-])cc23)cc1 | 79.9%
C=C(CN1CC=CCC1)[C@@H]1CC[C@]2(COC(C)=O)CC[C@]3(C)[C@H](CC[C@@H]4[C@@]5(C)CC[C@H](O)C(C)(C)[C@@H]5CC[C@]43C)[C@@H]12 | 102%
COc1ccc2c(c1)C(=O)CC(c1ccccc1OC)O2 (centres undefined) | 88.2%
O=Cc1cc2ccccc2nc1Oc1ccc(C(F)(F)F)cc1 | 92%
CC12OC(CC(O)C1O)n1c3ccccc3c3c4c(c5c6ccccc6n2c5c31)C(=O)N(CCN1CCCC1)C4=O (centres undefined) | 18.3%
CC(=O)Oc1ccc(N2C(=O)C(Cl)=C(Nc3cccc(C(F)(F)F)c3)C2=O)cc1 | 96.5%
CN(C)CC(C)(CN(C)C)C(=O)/C=C/c1c(Cl)cccc1Cl | -5.28% (active)
CCOC(=O)/C(=C/c1ccc([N+](=O)[O-])cc1)C(=O)c1ccccc1 | -20.8% (active)
Oc1c(I)cc(-c2nc3ccccc3s2)cc1CN(Cc1ccccn1)Cc1ccccn1 | 2.06% (active)
